Measured values as given in PubChem BioAssay AID686978 (National Center for Advancing Translational Sciences (NCATS), 2013).
Screen size: about 420,000 compounds; about 64,000 (15%) were called active. Roughly 27% stayed inconclusive and do not appear here. Only a sample is shown. A number with no mark means an inactive call. Calls follow the shape of the dose curve; as a rule, active = well fitted inhibition curve with a large enough effect; inconclusive = small, poorly fitted or top-dose-only effect; inactive = flat fitted curve, though single readings scatter.

assay: qHTS for Inhibitors of human tyrosyl-DNA phosphodiesterase 1 (TDP1): qHTS in cells in absence of CPT; conditions: DT40 Tdp1-/- hTDP1 cells, no CPT, ATP luminescence, 48 h; activity change, negative = growth inhibition: at 46.2 µM (top of the series); also: nearly all actives have a fitted effect of over 55% in size
Method in brief: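 Chicken DT40 Tdp1-/- cells stably complemented with human TDP1 were seeded at 400 cells/well with DMSO in place of 20 nM camptothecin. After compound pinning, cells grew at least 48 hr at 37 °C; viability read by CellTiter-Glo luminescence.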
% is scaled to controls: 0 for no effect and ±100 for the full control effect; potency is read from the fitted curve at half-maximal effect.

Row | Structure (SMILES) | activity change, negative = growth inhibition [%] | Potency
1 | O=C(CNC(=O)c1ccccc1)NCC(=O)OCc1ccc(Cl)cc1 | -13.1 | 
2 | Cc1ccnc(SCC(=O)Nc2cccc(S(=O)(=O)N3CCOCC3)c2)n1 | -27.1 | 
3 | COC(=O)CN(c1cccc(C(C)=O)c1)S(C)(=O)=O | -7.62 | 
4 | CCN(CC)CCNc1ccc(Cl)cc1[N+](=O)[O-] | -24.4 | 
5 | CCOC(=O)c1cccnc1NC(=O)c1ccncc1 | 7.91 | 
6 | Cc1cccc([C@H]2[C@@H]3C=CC[C@@H](C)[C@@H]3C(=O)N2Cc2ccccc2)c1 |  | 14.6 µM (active)
7 | Cc1ccc(Cc2cnc(N)s2)o1 | -4.35 | 
8 | Cc1ccccc1SCC(=O)OCC(=O)N1CC(=O)Nc2ccccc21 | 7.53 | 
9 | C[n+]1ccc(/C=C/c2c[nH]c3ccccc23)cc1 |  | 0.651 µM (active)
10 | Cc1ccc(NC(=O)c2cnc(SCC(=O)NCC3CCCO3)n(C)c2=O)cc1 (configuration not stated) |  | 14.6 µM (active)
11 | COc1ccc(C2/C(=C(/O)c3ccccc3)C(=O)C(=O)N2C)c(OC)c1 (configuration not stated) | -1 | 
12 | O=c1cc(N2CCN(Cc3ccccc3)CC2)c(-c2ccccc2)n[nH]1 | -23.5 | 
13 | CC1CN(C(=O)CN2C(=O)NC(C)(c3ccccc3)C2=O)CC(C)O1 (configuration not stated) | -7.19 | 
14 | CCCN(C(=O)COC(=O)CNS(=O)(=O)c1ccc(NC(C)=O)cc1)C1CCS(=O)(=O)C1 (configuration not stated) | 24.2 | 
15 | O=C(NCCN1CCOCC1)c1ccc2c(c1)ncn2C1CCCC1 | 3.13 | 
16 | Cc1ccc(NC2=NC(c3ccccc3)n3c(nc(C)cc3=O)N2)cc1 (configuration not stated) | -4.91 | 
17 | CCCCNS(=O)(=O)c1ccc(S(=O)(=O)n2cnc3ccccc32)cc1 | 2.54 | 
18 | Cc1cc(=O)oc2c1c(C)nn2-c1ccc(Cl)cc1 | -23.9 | 
19 | COc1ccc(CCNC(=O)C2CCCN2C(=O)Nc2ccccc2)cc1OC (configuration not stated) | 5.92 | 
20 | CCc1cc(=O)oc2c(C)c(OCC(=O)N3CC[C@@]4(O)CCCC[C@H]4C3)ccc12 | -24.2 | 
21 | Cc1ccc(CN2CCN(c3ncccn3)CC2)c(C)c1 | -19.4 | 
22 | O=C(Nc1cc(S(=O)(=O)N2CCOCC2)ccc1Cl)c1cc(=O)c2ccccc2o1 |  | 20.6 µM (active)
23 | CC(C)Oc1ccc(CNC(=O)C2CCN(c3nc4ccccc4n(C)c3=O)CC2)cc1 | -15.9 | 

Row | Structure (SMILES) | activity change, negative = growth inhibition [%] | Potency
24 | Cc1cc(NC(=O)CSc2ncc(C(=O)Nc3ccc(Cl)cc3)c(=O)n2C)no1 | -3.88 | 
25 | Cc1nn(Cc2ccc(Cl)cc2)c(Cl)c1/C=N/NC(=O)c1cccnc1 | -21.6 | 
26 | Cc1nc(CC(=O)NNS(=O)(=O)c2ccc(F)c(Cl)c2)cs1 | 8.87 | 
27 | CC(CCCc1ccccc1)NC(=O)c1nn(-c2ccc(Cl)cc2)nc1CO (configuration not stated) |  | 20.6 µM (active)
28 | COC(=O)C1=CN(Cc2ccc(OC)cc2)C=C(C(=O)OC)C1c1ccc(O)c(OC)c1 | -89.4 | 
29 | CSc1ccc(/C=N\NC(=O)CC(=O)NC(C)C)cc1 | -2.5 | 
30 | COC(=O)C1=CN(c2c(C)cc(C)cc2C)C(N)=C(C#N)C1c1cccc(F)c1 (configuration not stated) |  | 14.6 µM (active)
31 | CC(=O)N1CCN(S(=O)(=O)c2cccc(C(=O)NC3CCC(C)CC3)c2)CC1 (configuration not stated) | -7.02 | 
32 | COc1ccc(Cl)cc1NC(=O)CSc1nc2ccccc2c2nc(-c3ccccc3)nn12 | -6.83 | 
33 | Cc1ccc(-c2c[n+](=O)c3c(n2[O-])CCC3)cc1 | 2.44 | 
34 | COc1ccc(CN2C(=O)C(CC(=O)NCCN3CCOCC3)CC(C(=O)N(C(C)C)C(C)C)=C2C)cc1 (configuration not stated) | -2.68 | 
35 | CS(=O)(=O)N(CC(=O)N1CCN(Cc2ccc3c(c2)OCO3)CC1)c1ccc2c(c1)OCO2 | -25.9 | 
36 | O=C(CCNC(=O)c1ccc(Cl)cc1)NC1CCCc2ccccc21 (configuration not stated) | 4.52 | 
37 | CC1CCCCC1NC(=O)CSc1nnc(-c2ccncc2)n1CCCN(C)C (configuration not stated) | -2.07 | 
38 | Cc1ccc2oc(=O)c3cnn(CC(=O)NCc4ccccc4Cl)c3c2c1 | 2.11 | 
39 | COc1cc(/C=C/C(=O)OCC(=O)N2CCOCC2)ccc1OCC#N | -18.8 | 
40 | O=c1[nH]c(CCl)nc2cc(-c3ccc(Cl)cc3)sc12 |  | 2.31 µM (active)
41 | Cc1nn(Cc2ccccc2Cl)c(C)c1NC(=O)Cn1nc([N+](=O)[O-])c(Cl)c1C | -1.09 | 
42 | COC(=O)Cc1ccc(Oc2ncc(C(F)(F)F)cc2Cl)cc1 | -12.9 | 
43 | O=C(Nc1ccccc1C(=O)N1CCCCC1)c1ccco1 | -1.83 | 
44 | O=C(O)c1ccccc1C(=O)Nc1ccccc1[N+](=O)[O-] | -0.699 | 
45 | COc1ccccc1N=C(C)C1=C(O)COC1=O | 11.5 | 
46 | Cc1cc(C)nc(NS(=O)(=O)c2ccc(NC(=O)c3cc(=O)c4ccc(C)c(C)c4o3)cc2)n1 | -12.7 | 

Row | Structure (SMILES) | activity change, negative = growth inhibition [%] | Potency
47 | O=C(/C(=N\O)n1cncn1)c1ccc(Br)cc1Br | 4.39 | 
48 | CCCN1CCN(CCCNC(=O)c2cnn(-c3ccc(C)cc3)c2-n2cccc2)CC1 | -27 | 
49 | CCc1cc2c(=O)c(-c3nc4ccccc4n3C)c(CCCC(=O)O)oc2cc1OC(=O)C(C)(C)C | -28.1 | 
50 | CCOCCn1c(C(C)C)nc2ccccc21 | -25.3 | 
51 | C[C@@H]1CN([C@@H](C)CO)C(=O)c2cc(Br)cnc2O[C@@H]1CN(C)C(=O)C1CCCCC1 | -14.5 | 
52 | Cc1ccc(S(=O)(=O)CCC(=O)OCC(=O)N(C)Cc2ccccc2)cc1 | -3.82 | 
53 | COc1ccc(C#Cc2c(-c3ccc(OC)cc3)oc3ccc(-c4ccc5c(c4)OCO5)cc23)cc1 | -5.09 | 
54 | N#C/C(=C/c1ccc(-c2ccccc2[N+](=O)[O-])o1)C(=O)NCCN1CCCCC1 | -14.1 | 
55 | O=C(Nc1ccnc(-c2ccncc2)n1)c1cccs1 | 11 | 
56 | CN(CCc1ccccc1)C(=O)c1cccc(NC(=O)Cc2cccc(NC(=O)C3CCCN(C(=O)CCc4ccccc4)C3)c2)c1 (configuration not stated) |  | 13 µM (active)
57 | CCCN(CCC)CCNC(=O)Cn1cnc2sc(C)c(S(=O)(=O)N3CCC(C)CC3)c2c1=O | 7.29 | 
58 | CCC(=O)Nc1ccccc1N1CCN(S(C)(=O)=O)CC1 | -13.9 | 
59 | CCC(C)C(=O)Nc1ccccc1N1CCN(c2ccc(F)cc2)CC1 (configuration not stated) |  | 20.6 µM (active)
60 | Cc1cc(/C=C2/SC(=O)N(CC(=O)N3CCCC3)C2=O)ccc1N1CCOCC1 |  | 23.1 µM (active)
61 | O=C(NCCCN1CCCCC1)C1CCCN(c2ncnc3c2nc2n3CCCCC2)C1 (configuration not stated) | 1.26 | 
62 | O=C(CCSCc1ccccc1F)N1CCN(c2ccc(Cl)cc2)CC1 |  | 18.4 µM (active)
63 | c1ccc2c(c1)C(=NC1CCCCC1)NC2=NC1CCCCC1 |  | 14.6 µM (active)
64 | CCOc1ccc(NC(=S)N2CCC(NC(=O)c3ccccc3)CC2)cc1 | -23.6 | 
65 | COc1ccc(CS(=O)/C(Cl)=C(/Cl)C(=O)Nc2ccc(OC)nc2)cc1 (configuration not stated) |  | 0.13 µM (active)
66 | O=C(NC1=NCCS1)[C@H](Cc1ccccc1)N1C(=O)c2ccccc2C1=O | -17.9 | 
67 | CC(CNC(=O)c1ccc(Br)o1)NC(=O)c1ccc(Br)o1 (configuration not stated) |  | 4.61 µM (active)
68 | CCNC(=O)N(CC)C[C@H]1N[C@@](CC)(C(=O)OC)[C@H]2C(=O)N(Cc3ccccc3)C(=O)[C@@H]12 | 30.1 | 
69 | CCS(=O)(=O)c1ccc2c(c1)N(S(=O)(=O)c1ccccc1)CC(C(=O)O)O2 (configuration not stated) | -5.4 | 

Row | Structure (SMILES) | activity change, negative = growth inhibition [%] | Potency
70 | Cc1ccc(NC(=O)c2ccc(Cl)nc2)cc1S(=O)(=O)N1CCOCC1 |  | 8.2 µM (active)
71 | Cc1ccc(NC(=O)C/C(N)=N/O)cc1Cl | -5.52 | 
72 | C[C@H](CO)N1C[C@H](C)[C@@H](CN(C)C(=O)c2cccc(F)c2)Oc2cc(-c3cncnc3)ccc2S1(=O)=O | 9.26 | 
73 | CCOc1cc(C2C(C(=O)OC)=CN(C3CCCC3)C=C2C(=O)OC)cc(Br)c1O | -11.2 | 
74 | OC[C@@H]1CN(Cc2ccc3c(c2)OCO3)C[C@H](n2cnc3c(NCc4ccco4)ncnc32)O1 | -9.44 | 
75 | O=C(CC(NCc1cccnc1)C(=O)O)Nc1ccc(O)cc1 (configuration not stated) | -3.74 | 
76 | Cc1ccnc(N2CCCC(C(=O)NC3CC3)C2)n1 (configuration not stated) | 9.1 | 
77 | CS(=O)(=O)N1CCc2cc(C(=O)Nc3ccccc3)ccc21 | -3.41 | 
78 | CCOC(=O)C1CCCN(C(=O)c2cccc(S(=O)(=O)N3CCOCC3)c2)C1 (configuration not stated) | -11 | 
79 | Fc1ccc(-c2csc(-c3ccc(C4SCCS4)cc3)n2)cc1F | -28.9 | 
80 | O=C(NCCCNCc1ccccc1)c1ccc(/C=N/O)nc1 | 3.22 | 
81 | CCOc1ccc2c(=O)c(-c3ccc4c(c3)OCCCO4)c(C)oc2c1 |  | 13 µM (active)
82 | COc1ccc(S(=O)(=O)N2CCOCC2)c(C)c1C | 0.714 | 
83 | COc1cccc(CNC(=O)CCc2nc(-c3ccc(C)cc3)no2)c1 | -22.7 | 
84 | CC(C)(C)c1ccc(C(CC(=O)O)NS(=O)(=O)Cc2ccccc2)cc1 (configuration not stated) | 12.1 | 
85 | O=C1OCCN1C(=O)[C@H]1[C@H](c2ccccc2)C(c2ccc(F)cc2)=NN1c1ccccc1 | -3.74 | 
86 | COc1ccc(N2CCN(S(=O)(=O)c3cc(Br)cnc3N)CC2)cc1 | -2.17 | 
87 | CC(Sc1nnc(Cc2ccc([N+](=O)[O-])cc2)o1)C(N)=O (configuration not stated) | -1.37 | 
88 | Nc1nc(SCC(=O)N2CCN(S(=O)(=O)c3ccc(Cl)cc3)CC2)n[nH]1 | 19.5 | 
89 | CC(C)Oc1ccc(/C=N/NC(=O)c2nnn(-c3nonc3N)c2CN(C)C2CCCCC2)cc1 | -11.7 | 
90 | Cc1cccc(C)c1NC(=S)N1CCCCCC1 | -7.49 | 
91 | O=C(NCCc1c[nH]c2ccccc12)C1CCN(Cc2ccc(Br)cc2)CC1 |  | 16.4 µM (active)
92 | CCOC(=O)c1cc2ccccc2nc1C | -9.4 | 

Row | Structure (SMILES) | activity change, negative = growth inhibition [%] | Potency
93 | O=C1C=C(NCCNc2c(F)c(F)c(CO)c(F)c2F)CCC1 | -8.45 | 
94 | O=C(CSc1nnc(CNC(=O)c2ccc(F)cc2)o1)Nc1ccc2c(c1)OCO2 | -1.83 | 
95 | Cc1cc(C(=O)CCC(=O)NNC(=O)c2ccccc2O)c(C)s1 | -27.6 | 
96 | Cc1ccc(S(=O)(=O)N/N=C(\c2ccccc2)C2CC2)cc1 | 10 | 
97 | CCc1ccc(-c2cc3c(=O)n(CC(=O)NCCCN4CCN(Cc5ccccc5)CC4)nc(C)n3n2)cc1 |  | 16.4 µM (active)
98 | O=C(c1ccncc1)c1ccc([N+](=O)[O-])cc1 | -16.7 | 
99 | O=C(CSc1nnc(C2CC2)n1Cc1ccccc1)Nc1cccnc1Cl | 6.73 | 
100 | C=C1CCN([C@H](C(=O)NCc2cc(OC)c(OC)c(OC)c2)C(C)C)S(=O)(=O)c2ccccc21 | -3.89 | 
101 | CCOC(=O)N1CCC(Nc2c(NCCCN3CCN(CC)CC3)c(=O)c2=O)CC1 | -10.5 | 
102 | CSCCC(NC(=O)c1ccc(=O)n(C)n1)c1nc2ccccc2[nH]1 (configuration not stated) | -21.1 | 
103 | CC(=O)N/C(=C\c1ccc(F)cc1)C(=O)NC(Cc1ccccc1)C(=O)O (configuration not stated) | 8.07 | 
104 | CC(=O)/C(C)=N\O | -5.03 | 
105 | CC(C)(C)OC(=O)N/N=C/c1ccc(C(=O)O)cc1 | -1.61 | 
106 | CCc1nc2ccc(C(=O)N3CCC(O)(Cc4ccccc4)CC3)cn2c1N(C)C(=O)Cc1ccccc1 | -26.2 | 
107 | CC(C(=O)N1CCOCC1)N1c2cccc3cccc(c23)S1(=O)=O (configuration not stated) | -9.94 | 
108 | C[C@@H](NC(=O)OC(C)(C)C)c1nnc(S(=O)(=O)Cc2ccccc2)o1 |  | 1.03 µM (active)
109 | CCOc1ccc(S(=O)(=O)NCC2CCCO2)cc1 (configuration not stated) | -16 | 
110 | NS(=O)(=O)c1cccc(NC(=O)COC(=O)c2cc([N+](=O)[O-])ccc2N2CCCC2)c1 | -4.81 | 
111 | CNC(=S)N/N=C/c1ccc(OCc2ccccc2)c(Br)c1 |  | 10.3 µM (active)
112 | CC(C)CC1C(=O)N(Cc2cn(Cc3ccco3)nn2)CCS(=O)(=O)N1Cc1ccc(-c2ccc(Cl)c(Cl)c2)cc1 (configuration not stated) |  | 20.6 µM (active)
